Sampled rows, rich in hits. Any-hit rate of the full collection: about 19%.
TDP1 cell CPT = DT40-hTDP1 cell growth loss with CPT | chicken DT40 Tdp1-/-;hTDP1 cells + 20 nM CPT, ATP luminescence, 48 h | Potency, µM (highest dose often 46.2 µM), for the others: at the highest dose activity change, negative = growth inhibition, most hits filed as inhibitors | actives 12% (n = 420,000); further: potency means the concentration at half of the fitted maximal effect; nearly all actives have a fitted effect of over 55% in size
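Cell growth measured by CellTiter-Glo luminescence after a minimum 48 h, 37 C compound exposure with 20 nM CPT in Tdp1-knockout DT40 cells stably expressing hTDP1, seeded 400/well; qHTS titration format.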
IL-1B inflam inh = inhibitors of inflammasome signaling (IL-1 beta secretion). actives 4.7% (n = 360,000). THP-1 LPS/ATP IL-1B secretion, AlphaLISA, 16 h; hits give low values. activity change, % at 57.5 µM. AID 743279; in the data active means activity change below about -50%; inconclusive means mostly about -30% to -49%
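Secreted IL-1B measured by AlphaLISA bead assay after 16 h compound exposure of THP-1 cells; compounds (final up to 57.5 uM) added 1 h before LPS (250 ng/mL) and ATP (1.25 mM) stimulation; lower signal means less secretion.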
TDP1 cell noCPT = qHTS for Inhibitors of human tyrosyl-DNA phosphodiesterase 1 (TDP1): qHTS in cells in absence of CPT; DT40 Tdp1-/- hTDP1 cells, no CPT, ATP luminescence, 48 h; Potency, µM (series often up to 46.2 µM), for inactives: at the top dose activity change, negative = growth inhibition, usual class: inhibitors; actives 15% (n = 420,000); AID 686978, 2013; further: potency means the concentration at half of the fitted maximal effect; nearly all actives have a fitted effect of over 55% in size
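Growth kinetics read by CellTiter-Glo luminescence after ≥48 hr at 37 °C. Cells: DT40 Tdp1-/- stably carrying human TDP1, 400 per well, compound exposure in the absence of CPT (DMSO vehicle).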
HT1080 IDH1KD tx = toxicity to HT-1080 IDH1 knockdown cells (counter line) | HT-1080 IDH1 knockdown viability, ATP luminescence, 48 h | Potency, µM (top dose mostly 46.1 µM), inactives show at the highest dose activity, negative = toxicity, most hits filed as cytotoxic | actives 2% (n = 360,000) | AID 686971;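 further: potency means the concentration at half of the fitted maximal effect; 0% = DMSO wells and -100% = cell-free medium wells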
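In this qHTS, HT-1080 cells depleted of IDH1 are exposed for 48 h at 37 °C to compound titrations. Toxicity is scored from CellTiter-Glo luminescence, with DMSO as full viability and medium alone as none.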
HT1080NT lethal = kills 2HG-producing HT-1080-NT fibrosarcoma cells; HT-1080-NT fibrosarcoma viability, CellTiter-Glo ATP luminescence, 48 h; Potency, µM (doses to about 46.1 µM), without a hit: at the highest dose activity, negative = less viability, usual class: cytotoxic; actives 1.6% (n = 360,000);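 further: NT is the 2HG producing partner of a matched IDH1 knockdown line; potency means the concentration at half of the fitted maximal effect; 0% = DMSO-treated cells and -100% = media-only wells without cells; nearly all actives have a fitted effect of over 55% in size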
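Viability by CellTiter-Glo luminescence after 48 h compound exposure at 37C of HT-1080-NT cells (750/well, RPMI, 5% FBS). % activity scaled between DMSO wells and medium-only wells, then curve-fitted and categorized by curve class.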
Starred values were filed as active, the others as inactive; ? = inconclusive; . = no result shown; ! = not confirmed by another sample; [ ] = dose if it differs, or a comment. Unless noted, the call rests on the fitted dose curve; in most records, active means well fitted curve in the direction sought with a large enough effect; inconclusive means small, poorly fitted or top-dose-only effect, or another doubt; inactive means no such curve, though single readings can be large; an effect the other way counts as inactive or inconclusive. Unless noted, on the % scale 0 is the no-effect control and ±100 the full control effect.

SMILES	TDP1 cell CPT	IL-1B inflam inh	TDP1 cell noCPT	HT1080 IDH1KD tx	HT1080NT lethal
CCN(CC)c1nc2cc(OC)ccc2cc1C#N	20.6µM*	0.8	16.4µM*	-5.2%	4.0%
CC1=C(/C=C/C(C)=C/C=C/C(C)=C/CO)C(C)(C)CCC1	?	-21.3	20.6µM*!	?	-4.5%
CCOc1cc(/C=C2\CCn3c2nc2cc(Cl)ccc2c3=O)ccc1O	?	20.8	?	-10.7%	-9.1%
N#CC1=CN(Cc2ccccc2)C=C(/C=N/Nc2ccccc2)C1	?	-79.6*	?	?	?
Cc1ccccc1CN1C2=NCCCN2c2ccccc21	18.4µM*	-16.4	18.4µM*	-27.2%	-5.7%
O=C(Cc1cccs1)NC(c1ccccc1)c1ccccc1	-0.5%	-14.4	-8.8%	0.4%	-0.8%
CN(C)S(=O)(=O)c1cccc(NC(=O)c2cc(-c3cccs3)nc3ccccc23)c1	?	-3.0	10.3µM*	7.5%	6.7%
O=C(Nc1c(C(=O)Nc2ccccc2F)oc2ccccc12)c1cc2ccccc2o1	-1.2%	.	?	.	.
CCc1ccc(NC(=O)C(=O)NCCc2csc(-c3ccc(C(F)(F)F)cc3)n2)cc1	-19.3%	.	?	.	.
CCOc1ccc(NC(=O)Cn2c(=O)oc3cc(S(=O)(=O)NC4CCCC4)ccc32)cc1	14.6µM*	.	11.6µM*	.	.
C/C(=N\NC(=O)CC1N=C(Cc2ccccc2)NNC1=O)c1ccc(Cl)cc1Cl (configuration not stated)	?	8.0	?	-10.6%	-2.6%
NS(=O)(=O)c1ccc(CCNC(=O)c2cc3ccccc3s2)cc1	1.7%	18.8	-22.1%	-6.8%	-5.5%
O=C1Nc2ccccc2N(O)N1c1ccc(S(=O)(=O)N2CCOCC2)cc1	-1.1%	15.3	-24.3%	6.6%	12.1%
Cc1cc(NC(=O)CSCC(=O)OCC(=O)c2ccc(Br)cc2)no1	7.2%	30.3	-3.8%	-1.8%	1.5%
CC(C)[C@@H]1Cc2[nH]c(=O)[nH]c(=O)c2[C@H](c2ccc(F)cc2)O1	-6.2%	0.0	-6.4%	9.3%	14.0%
COc1ccc(CC(=O)N2CCc3cc(OC)c(OC)cc3C2COc2ccc3c(C)cc(=O)oc3c2)cc1OC (configuration not stated)	2.4%	.	-3.4%	.	.
O=C(N/C(=C\c1ccc(Br)cc1)C(=O)N1CCCC1)c1ccccc1F	-1.2%	-4.7	-3.8%	0.6%	-0.9%
Cc1cccc2nc(CSc3nc4[nH]ncc4c(=O)n3-c3ccccc3Cl)cc(=O)n12	14.6µM*	-6.0	20.6µM*	-10.7%	-12.0%
COC(=O)c1ccc(N2C(c3cc(OC)cc(OC)c3)=Cc3ccc(-c4ccc(C(N)=O)cc4)cc3C2CC(=O)C2CC2)cc1 (configuration not stated)	?	5.7	18.4µM*	-24.7%	-15.3%
CC(c1nnc(SCC(=O)Nc2cccnc2Cl)n1-c1ccccc1)N(C)C (configuration not stated)	8.8%	-1.9	12.7%	5.8%	5.3%
CCOC(=O)c1c(C)[nH]c(C)c1C(=O)COC(=O)Cc1n[nH]c(=O)c2ccccc12	-14.2%	15.9	3.9%	4.7%	-8.5%
COc1ccc(CNC(=O)c2nc(SC(C)C)ncc2Cl)cc1	29.1µM*	.	23.1µM*	.	.
COc1ccc(C(=O)NC(=S)N2CCN(c3ccccc3OC)CC2)cc1	?	-23.5	?	-0.6%	-23.4%
COc1ccc(C(C)(C)C)cc1NC(=O)COc1ccc(-c2nnco2)cc1	?	-50.0*	?	-7.5%	-6.6%
O=Cc1c[nH]c2cccc(OCc3ccccc3)c12	?	-79.3*	23.1µM*	-20.9%	-4.2%
CC(C)Oc1ccc(C(=O)NCCCNC(=O)c2cccnc2)cc1	-2.0%	14.9	9.5%	-15.1%	-2.1%
O=C(Nc1ccccc1C(=O)O)c1ccc(CN2C(=O)c3ccccc3C2=O)cc1	2.4%	15.6	-16.6%	2.7%	3.6%
O=C(CNS(=O)(=O)c1ccc(Cl)cc1)NC1CCCCC1	0.2%	23.2	11.2%	14.5%	-4.6%[9.24 µM]
